Data: the supplement of paper PMC7411054

Columns and labels:
Test in all cases: phenotypically active (imaging signature differs from DMSO and reproducible) at any of 0.3-9 uM (binary (1 = active, 0 = inactive)); higher = active
Conditions in all cases: treatment time: 24 h
[1] = tested on: A549-ACTB-RAB5A
Method in brief: (§1)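 Phenotypic activity depended on meeting both a deviation and a reproducibility criterion. The fifteen gene-edited A549, HepG2 and WPMY1 reporter lines were treated at 0.3, 1, 3 or 9 µM for 24 h, four wells each, then imaged live with features normalised to solvent control wells. Deviation required ≥3 of 4 wells past the 95th percentile of control Euclidean distances, and reproducibility a median replicate Pearson correlation above the 95th percentile of non-replicates.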

[2] = tested on: A549-CANX-COX4
Method in brief: as §1

[3] = tested on: A549-GM130-SQSTM1
Method in brief: as §1

[4] = tested on: A549-TP53BP1-CLTA
Method in brief: as §1

[5] = tested on: A549-TUBA1B-RELA
Method in brief: as §1

[6] = tested on: HepG2-ACTB-RAB5A
Method in brief: as §1

[7] = tested on: HepG2-CANX-COX4
Method in brief: as §1

[8] = tested on: HepG2-GM130-SQSTM1
Method in brief: as §1

[9] = tested on: HepG2-TP53BP1-CLTA
Method in brief: as §1

[10] = tested on: HepG2-TUBA1B-RELA
Method in brief: as §1

[11] = tested on: WPMY1-ACTB-RAB5A
Method in brief: as §1

[12] = tested on: WPMY1-CANX-COX4
Method in brief: as §1

[13] = tested on: WPMY1-GM130-SQSTM1
Method in brief: as §1

[14] = tested on: WPMY1-TP53BP1-CLTA
Method in brief: as §1

[15] = tested on: WPMY1-TUBA1B-RELA
Method in brief: as §1

Measured: phenotypically active

C[C@@H]1O[C@@H](O[C@H]2C(=O)c3c(O)cc(O)cc3O[C@@H]2c2ccc(O)c(O)c2)[C@H](O)[C@H](O)[C@H]1O [Astilbin]
inactive: [1] 0 | [2] 0 | [3] 0 | [4] 0 | [5] 0 | [6] 0 | [7] 0 | [8] 0 | [9] 0 | [10] 0 | [11] 0 | [12] 0 | [13] 0 | [14] 0 | [15] 0

CCC(NC(C)C)C(O)c1ccc(O)c(O)c1 (stereo not given) [isoetharine]
inactive: [1] 0 | [2] 0 | [3] 0 | [4] 0 | [5] 0 | [6] 0 | [7] 0 | [8] 0 | [9] 0 | [10] 0 | [11] 0 | [12] 0 | [13] 0 | [14] 0 | [15] 0

CC[N+](CC)(CC)CCC(O)(c1ccccc1)C1CCCCC1 (stereo not given) [tridihexethyl]
inactive: [1] 0 | [2] 0 | [3] 0 | [4] 0 | [5] 0 | [6] 0 | [7] 0 | [8] 0 | [9] 0 | [10] 0 | [11] 0 | [12] 0 | [13] 0 | [14] 0 | [15] 0

O=C(NC(CO)C(O)c1ccc([N+](=O)[O-])cc1)C(Cl)Cl (stereo not given) [Chloramphenicol]
inactive: [1] 0 | [2] 0 | [3] 0 | [4] 0 | [5] 0 | [6] 0 | [7] 0 | [8] 0 | [9] 0 | [10] 0 | [11] 0 | [12] 0 | [13] 0 | [14] 0 | [15] 0

Fc1ccc(-c2c3cccc(C(F)(F)F)c3nn2Cc2ccc(F)cc2Cl)cc1
inactive: [1] 0 | [2] 0 | [3] 0 | [4] 0 | [5] 0 | [6] 0 | [7] 0 | [8] 0 | [9] 0 | [10] 0 | [11] 0 | [12] 0 | [13] 0 | [14] 0 | [15] 0

O=C(O)[C@]1(O)C[C@H](O)[C@@H](O)[C@@H](O)C1 [Quinic acid]
inactive: [1] 0 | [2] 0 | [3] 0 | [4] 0 | [5] 0 | [6] 0 | [7] 0 | [8] 0 | [9] 0 | [10] 0 | [11] 0 | [12] 0 | [13] 0 | [14] 0 | [15] 0

Nc1ncnc2c1ncn2[C@H]1O[C@@H](C(=O)N2CCN(CC(=O)Nc3cccc4c3CNC4=O)CC2)[C@H](O)[C@@H]1O
inactive: [1] 0 | [2] 0 | [3] 0 | [4] 0 | [5] 0 | [6] 0 | [7] 0 | [8] 0 | [9] 0 | [10] 0 | [11] 0 | [12] 0 | [13] 0 | [14] 0 | [15] 0

CN1CC(=O)N2[C@H](c3ccc4c(c3)OCO4)c3[nH]c4ccccc4c3C[C@@H]2C1=O [tadalafil]
inactive: [1] 0 | [2] 0 | [3] 0 | [4] 0 | [5] 0 | [6] 0 | [7] 0 | [8] 0 | [9] 0 | [10] 0 | [11] 0 | [12] 0 | [13] 0 | [14] 0 | [15] 0

Cn1nnc2c(C(N)=O)ncn2c1=O [temozolomide]
inactive: [1] 0 | [2] 0 | [3] 0 | [4] 0 | [5] 0 | [6] 0 | [7] 0 | [8] 0 | [9] 0 | [10] 0 | [11] 0 | [12] 0 | [13] 0 | [14] 0 | [15] 0

CC(C(=O)O)c1cccc(C(=O)c2ccccc2)c1 (stereo not given) [ketoprofen]
inactive: [1] 0 | [2] 0 | [3] 0 | [4] 0 | [5] 0 | [6] 0 | [7] 0 | [8] 0 | [9] 0 | [10] 0 | [11] 0 | [12] 0 | [13] 0 | [14] 0 | [15] 0

CC(C)(C)NCC(O)c1ccc(O)c(CO)c1 (stereo not given) [albuterol]
inactive: [1] 0 | [2] 0 | [3] 0 | [4] 0 | [5] 0 | [6] 0 | [7] 0 | [8] 0 | [9] 0 | [10] 0 | [11] 0 | [12] 0 | [13] 0 | [14] 0 | [15] 0

CC(C)(C)NC(=O)[C@@H]1CN(Cc2cccnc2)CCN1C[C@@H](O)C[C@@H](Cc1ccccc1)C(=O)N[C@H]1c2ccccc2C[C@H]1O [indinavir]
inactive: [1] 0 | [2] 0 | [3] 0 | [4] 0 | [5] 0 | [6] 0 | [7] 0 | [8] 0 | [9] 0 | [10] 0 | [11] 0 | [12] 0 | [13] 0 | [14] 0 | [15] 0
